PubChem BioAssay (Tox21)
Inconclusive results are not listed. Activity calls are given as the source filed them. Calls follow the shape of the dose curve; as a rule, active = well fitted curve in the direction sought with a large enough effect in the repeat runs; inconclusive = weak or mixed curves; inactive = no such curve, though single readings can be large; an effect the other way counts as inactive or inconclusive.

What was measured:
[1] = A CellTox Green Cytotoxicity Assay to monitor cytotoxicity in HEK293 cells - 40 hour (AID 1224871); conditions: CellTox Green fluorescence; series mostly up to 76.8 µM; also: nearly all actives have a fitted effect of over 45% in size
Outline: (§1)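 Real-time, in one plate: 600 HEK293 cells/well with dead-cell DNA dye, pinned compound after 5 h, 37 C incubation over 40 h; viable cells give no appreciable fluorescence.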

[2] = qHTS RealTime-Glo MT Cell Viability Assay in HEK293 cells - 16 hour (AID 1224872); conditions: RealTime-Glo luminescence; series mostly up to 76.8 µM; also: top concentration of the series differs between compounds; nearly all actives have a fitted effect of over 50% in size
Outline: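 HEK293 cells seeded with NanoLuc/prosubstrate reagent, rested 5 h at 37 C, then dosed and kept at 37 C up to 40 h. Nonlytic real-time luminescence from viable cells read at 0, 8, 16, 24, 32 and 40 h.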

[3] = qHTS RealTime-Glo MT Cell Viability Assay in HepG2 cells - 8 hour (AID 1224873); conditions: RealTime-Glo luminescence; series mostly up to 76.8 µM; also: nearly all actives have a fitted effect of over 55% in size
Outline: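 HepG2 cells (600/well) mixed with RealTime-Glo MT reagent, settled 5 h at 37 C/5% CO2 before compound addition. Nonlytic NanoLuc luminescence from viable-cell prosubstrate reduction read repeatedly during 40 h treatment at 37 C.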

[4] = qHTS RealTime-Glo MT Cell Viability Assay in HEK293 cells - 40 hour (AID 1224874); conditions: RealTime-Glo luminescence; max response: active compounds read low; also: nearly all actives have a fitted effect of over 50% in size
Outline: (§2)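 Kinetic, non-lysing viability readout. Seed HEK293 (600/well) with reagent, incubate 5 h at 37 C/5% CO2, pin 23 nL compound in DMSO, incubate at 37 C, read luminescence at 0, 8, 16, 24, 32, 40 h.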

[5] = A CellTox Green Cytotoxicity Assay to monitor cytotoxicity in HEK293 cells - 24 hour (AID 1224875); conditions: CellTox Green fluorescence; series mostly up to 76.8 µM; also: nearly all actives have a fitted effect of over 45% in size
Outline: as §1

[6] = A CellTox Green Cytotoxicity Assay to monitor cytotoxicity in HepG2 cells - 16 hour (AID 1224876); conditions: CellTox Green fluorescence; series mostly up to 76.8 µM; also: nearly all actives have a fitted effect of over 45% in size
Outline: (§3)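 Cytotoxicity was tracked as dead-cell DNA fluorescence in HepG2 cells treated with test compounds at 37 C; each time-point value comes from one kinetic series spanning 0, 8, 16, 24, 32 and 40 h.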

[7] = qHTS RealTime-Glo MT Cell Viability Assay in HepG2 cells - 32 hour (AID 1224877); conditions: RealTime-Glo luminescence; series mostly up to 76.8 µM; also: nearly all actives have a fitted effect of over 55% in size
Outline: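 HepG2 cells (600/well) were dispensed with RealTime-Glo reagents, incubated 5 h at 37 °C, then treated with compounds in DMSO for up to 40 h. Nonlytic NanoLuc luminescence reflecting viable cells was read at each stated time point.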

[8] = qHTS RealTime-Glo MT Cell Viability Assay in HEK293 cells - 0 hour (AID 1224880); conditions: RealTime-Glo luminescence; series mostly up to 76.8 µM; also: top concentration of the series differs between compounds; nearly all actives have a fitted effect of over 45% in size
Outline: as §2

[9] = A CellTox Green Cytotoxicity Assay to monitor cytotoxicity in HepG2 cells - 40 hour (AID 1224879); conditions: CellTox Green fluorescence; series mostly up to 76.8 µM; also: nearly all actives have a fitted effect of over 40% in size
Outline: as §3

[10] = A CellTox Green Cytotoxicity Assay to monitor cytotoxicity in HepG2 cells - 24 hour (AID 1224878); conditions: CellTox Green fluorescence; series mostly up to 76.8 µM; also: nearly all actives have a fitted effect of over 45% in size
Outline: as §3
% is scaled to controls: 0 for no effect and ±100 for the full control effect.

COc1cc(OC)nc(Oc2cccc(Oc3nc(OC)cc(OC)n3)c2C(=O)O)n1
inactive: Potency [1] | Potency [2] | Potency [3] | max response [4] -0.579% | Potency [5] | Potency [6] | Potency [7] | outcome [8]

CC(=O)[C@H]1CC[C@H]2[C@@H]3CC[C@H]4C[C@H](O)CC[C@]4(C)[C@H]3C(=O)C[C@]12C
inactive: Potency [1] | Potency [2] | Potency [3] | max response [4] -27.6% | Potency [5] | Potency [6] | Potency [7] | Potency [9] | outcome [8]

N#CCBr
inactive: Potency [1] | Potency [2] | Potency [3] | max response [4] 6.36% | Potency [5] | Potency [6] | Potency [10] | Potency [9] | outcome [8]

O=[N+]([O-])c1ccc(CBr)cc1
inactive: Potency [1] | Potency [2] | Potency [3] | max response [4] 12.7% | Potency [5] | Potency [6] | Potency [10] | outcome [8]

COc1ccc(C(=O)N2CCCC2=O)cc1
inactive: Potency [1] | Potency [2] | Potency [3] | max response [4] -7.3% | Potency [5] | Potency [7] | outcome [8]

O=C1c2ccccc2C(=O)c2ccccc21
inactive: cytotoxicity increase [1] -0.882% [at 15.8 µM] | activity change, negative = cytotoxicity [2] 16.4% [at 15.8 µM] | viability change, negative = cytotoxic [3] 0.64% [at 15.8 µM] | max response [4] 18.9% | cytotoxicity increase [6] 8.1% [at 15.8 µM] | activity change, negative = cytotoxic [7] 1.27% [at 15.8 µM] | cytotoxicity [10] 6.42% [at 15.8 µM] | cytotoxicity increase [9] 18.9% [at 15.8 µM]

ClC(Cl)(Cl)C(Cl)(Cl)Cl
inactive: Potency [1] | Potency [2] | Potency [3] | max response [4] 2.47% | Potency [5] | Potency [6] | Potency [9] | outcome [8]

OC(c1ccccc1)(c1ccccc1)C1CCNCC1
inactive: Potency [1] | Potency [2] | Potency [3] | max response [4] -12.9% | Potency [5] | Potency [6] | Potency [10] | Potency [9]

CC(C)COP(=O)(OCC(C)C)OCC(C)C
inactive: Potency [1] | Potency [2] | Potency [3] | max response [4] 0.408% | Potency [5] | Potency [6] | Potency [10] | Potency [9]

CCC(Cl)[N+](=O)[O-] (stereo not given)
inactive: Potency [1] | Potency [2] | Potency [3] | max response [4] 4.31% | Potency [5] | Potency [6] | outcome [8]

C#CCN1C(=O)COc2cc(F)c(N3C(=O)C4=C(CCCC4)C3=O)cc21
inactive: Potency [1] | Potency [2] | Potency [3] | max response [4] 2.01% | Potency [5] | Potency [6] | Potency [10] | Potency [9] | outcome [8]

CC(C(=O)c1ccccc1)N(C)C (stereo not given)
inactive: Potency [1] | Potency [2] | Potency [3] | max response [4] 2.47% | Potency [5] | Potency [6] | Potency [7] | Potency [9]

O=[N+]([O-])c1cccc2cccnc12
inactive: Potency [1] | Potency [2] | Potency [3] | max response [4] -7.09% | Potency [5] | Potency [6] | Potency [7] | Potency [9]

COC(=O)C1=CCCN(C)C1
inactive: Potency [1] | Potency [2] | Potency [3] | max response [4] 3.81% | Potency [5] | Potency [7] | Potency [10] | Potency [9] | outcome [8]

CN1CCC(N(Cc2ccccc2)c2ccccc2)CC1
inactive: Potency [1] | Potency [2] | Potency [3] | max response [4] 0.452% | Potency [6] | Potency [7] | Potency [10] | outcome [8]

N#Cc1c(Cl)cccc1Cl
inactive: Potency [1] | Potency [2] | Potency [3] | max response [4] 18.9% | Potency [6] | Potency [7] | Potency [9] | outcome [8]

C(CCOCC1CO1)COCC1CO1 (stereo not given)
inactive: Potency [1] | Potency [2] | Potency [3] | Potency [5] | Potency [6] | Potency [7] | Potency [10]

CCN(Cc1ccc(Cl)nc1)/C(=C/[N+](=O)[O-])NC
inactive: Potency [1] | Potency [2] | Potency [3] | max response [4] 2.66% | Potency [6] | Potency [7] | Potency [10] | Potency [9] | outcome [8]

CCN(CC)c1nc(C)cc(OP(=S)(OC)OC)n1
inactive: Potency [1] | Potency [2] | Potency [3] | max response [4] 2.28% | Potency [6] | Potency [7] | outcome [8]

CCCCOC(=O)c1ccccc1C(=O)O
inactive: Potency [1] | Potency [2] | Potency [3] | Potency [5] | Potency [6] | Potency [7] | Potency [10] | Potency [9] | outcome [8]

CNC(=O)Oc1cccc(C(C)C)c1
inactive: Potency [1] | Potency [2] | Potency [3] | max response [4] -3.66% | Potency [6] | Potency [7] | Potency [10] | Potency [9] | outcome [8]

BrCCCCCCBr
inactive: Potency [1] | Potency [2] | Potency [3] | Potency [5] | Potency [6] | Potency [7] | Potency [10] | Potency [9] | outcome [8]
